# Screens deposited in PubChem BioAssay by National Center for Advancing Translational Sciences (NCATS).
# Only some compounds are listed: those with a hit (about 6.1% of all), similar ones and a draw of the others.
# ATXN viability: viability counter-screen for ATXN expression inhibitors; 400,000 tested, 0.49% active; AID 651635; Potency, µM (titrated, usually from 56.7 µM), usual class: cytotoxic; S2 cells (HEK-293 line with an ATXN2-luciferase reporter) viability, CellTiter-Fluor protease fluorescence, 24 h; also: nearly all actives have a fitted effect of over 40% in size
# ATXN2 expr inh: ATXN2 expression inhibition; HEK-293 ATXN2-luciferase reporter, luminescence, 24 h; Potency, µM (series often up to 57 µM), for the others: top-dose activity change, negative = inhibition, actives largely listed as inhibitors; 360,000 tested, 0.72% active; also: % is scaled to controls: 0 for no effect and ±100 for the full control effect; nearly all actives have a fitted effect of over 55% in size
#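 qHTS (up to 57 uM final) was run with 24 h compound exposure of reporter cells at 37 °C. Each well was multiplexed: SteadyGlo luminescence measured ATXN2-luciferase expression after a fluorogenic Gly-Phe-AFC viability readout (25 uM final).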
# TGFb inhibitor: inhibitors of TGF-b signaling | HepG2 CAGA-GFP TGF-b/SMAD3 reporter, GFP fluorescence, 18 h; TGF-beta stimulated, 500 pg/mL final | Potency, µM (series often up to 46.1 µM), for the others: at the highest dose activity, negative = inhibition, most hits filed as inhibitors | 410,000 tested, 1.2% active | AID 588855; also: % is scaled to controls: 0 for no effect and ±100 for the full control effect; nearly all actives have a fitted effect of over 65% in size
#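 HEPG2 CAGA-GFP cells (1000/well, DMEM with 1% FBS) were pre-incubated 2 h at 37 degrees C, given compound by pin tool, then stimulated with TGF-beta at 500 pg/mL final for 18 h before per-cell GFP fluorescence imaging.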
# RORg inh: ROR gamma (mouse) transcription inhibition; P51450; Drosophila S2 Gal4-RORgamma UAS-luciferase reporter, 20 h; Potency, µM (highest dose often 53.6 µM), inactives show at the highest dose activity change, negative = inhibition, usual class: inhibitors; 310,000 tested, 5.4% active; AID 2551; also: % is scaled to controls: 0 for no effect and ±100 for the full control effect; nearly all actives have a fitted effect of over 60% in size
# Target sequence (P51450 whole entry, looked up, the tested form may be a part): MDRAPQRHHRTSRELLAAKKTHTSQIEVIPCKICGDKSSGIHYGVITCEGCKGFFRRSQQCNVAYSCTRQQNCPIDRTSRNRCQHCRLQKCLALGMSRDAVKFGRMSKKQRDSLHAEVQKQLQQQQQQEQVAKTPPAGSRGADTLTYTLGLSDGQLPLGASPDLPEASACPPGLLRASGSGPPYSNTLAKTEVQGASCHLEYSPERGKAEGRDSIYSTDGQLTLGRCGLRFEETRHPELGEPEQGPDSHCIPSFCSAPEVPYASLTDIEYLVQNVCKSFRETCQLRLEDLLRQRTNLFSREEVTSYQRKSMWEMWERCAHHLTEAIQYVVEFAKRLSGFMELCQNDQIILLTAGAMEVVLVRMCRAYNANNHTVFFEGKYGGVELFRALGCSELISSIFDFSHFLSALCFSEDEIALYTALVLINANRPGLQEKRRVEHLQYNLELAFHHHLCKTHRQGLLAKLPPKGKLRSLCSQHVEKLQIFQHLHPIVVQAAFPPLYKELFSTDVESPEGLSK
#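 Compounds are pin-transferred onto Drosophila Schneider cells expressing a copper-inducible Gal4–ROR gamma transactivation domain fusion. After 1 hr, copper sulfate is added to 700 uM final; luciferase is read 20 hr later.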
# HepG2 viability: kills HepG2 cells in TGF-b inhibitor counter-screen; HepG2 CAGA-GFP viability, ATP luminescence, 18 h; Potency, µM (top dose mostly 46.1 µM), inactives show at the top dose activity change, negative = cytotoxicity, actives largely listed as cytotoxic; 410,000 tested, 0.76% active
#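 HepG2 CAGA-GFP cells (1000/well, DMEM with 1% FBS) received compound, then TGF-beta at 500 pg/mL final, and were incubated 18 hours at 37 degrees C. Viability was read by CellTiter-Glo luminescence. Media-only wells were set as complete cell-killing and DMSO as no toxicity.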
# Gal4-VP16 FLuc: Gal4-VP16 reporter inhibition counter-screen | Drosophila S2 Gal4-VP16 UAS-luciferase, luminescence, 20 h | Potency, µM (highest dose often 53.6 µM), for the others: at the top dose activity, negative = inhibition, usual class: inhibitors | 310,000 tested, 3.5% active;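 also: Gal4-VP16 expression switched on by copper sulfate through the metallothionein promoter; % is scaled to controls: 0 for no effect and ±100 for the full control effect; nearly all actives have a fitted effect of over 50% in size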
# Numbers without * were called inactive; i = inactive; ? = inconclusive; nt = not tested or not shown; [ ] = dose if it differs, or a comment. Calls follow the shape of the dose curve; as a rule, active = well fitted curve in the direction sought with a large enough effect; inconclusive = small, poorly fitted or top-dose-only effect, or another doubt; inactive = no such curve, though single readings can be large; an effect the other way counts as inactive or inconclusive. Potency is read from the fitted curve at half-maximal effect.
SMILES,ATXN viability,ATXN2 expr inh,TGFb inhibitor,RORg inh,HepG2 viability,Gal4-VP16 FLuc
COc1ccc(C2CC(=O)N(Cc3cccc(F)c3)c3ccccc3S2)cc1 (centres undefined),?,?,?,nt,-32%,nt
C/C(=N/O)c1ccccn1,i,-7%,0%,-28%,-2%,1%
CCc1nnc(N/N=C/c2ccccc2F)n1N,i,-28%,?,11µM*,-106%,-2%
CCOc1ccc(N2CC(c3nc4ccccc4n3CCCOc3ccccc3OC)CC2=O)cc1 (centres undefined),18µM*,?,-29%,nt,-13%,nt
O=[N+]([O-])c1cc([N+](=O)[O-])c2nonc2c1Nc1ccc(O)cc1,?,nt,-10%,11µM*,-17%,13µM*
CSc1nc(NCCOC(C)=O)c(C#N)c(-c2ccc(C(C)(C)C)cc2)n1,i,10%,0%,nt,-3%,nt
O=C(O)c1cccc(NC(=O)c2cccc(NC(=O)C3CCCO3)c2)c1 (centres undefined),i,8.9µM*,-18%,?,0%,-24%
O=c1cc(-c2ccc(F)cc2)nc(SCc2nc(-c3cccc(Cl)c3)no2)[nH]1,nt,nt,0%,nt,-29%,nt
CCOC(=O)c1c(C)c(C(=O)NCc2ccc(Cl)cc2)c(C)n1CC,i,-13%,13%,nt,3%,nt
COc1cc(/C=N/NC(=S)Nc2cccnc2)cc(OC)c1OC,i,5%,-7%,-1%,0%,1%
O=C(NCc1ccncc1)c1cnn(-c2ncc3c(n2)-c2ccccc2CC3)c1C1CC1,i,nt,nt,nt,nt,nt
Oc1ccc(O)c2c1C1c3ccccc3C2c2ccccc21,nt,nt,nt,7.9µM*,nt,20µM*
CCc1ccc(NC(=O)CN(N=Nc2nonc2C)c2nonc2C)cc1,i,-11%,0%,4µM*,-40%,?
CN(C)c1ccc(/C=C/c2cccc[n+]2[O-])cc1,nt,-19%,14%,-24%,13%,-6%
Cc1ccc(C(=O)Nc2ccc(Br)cc2)cc1S(=O)(=O)N1CCOCC1,?,-17%,-10%,nt,-50%,nt
CCCCNC(=S)N(C)/N=C/c1sc(N2CCCCC2)nc1-c1cccs1,nt,nt,nt,11µM*,nt,-5%
CCN(CC)CCC(c1ccc2c(c1)OCO2)c1c(OC)cc(OC)c2ccc(=O)oc12 (centres undefined),10µM*,10%,0%,-12%,-16%,-3%
COc1cc2c(cc1NC(=O)CN(C)Cc1nc3ccccc3c(=O)[nH]1)oc1ccccc12,?,?,-13%,4.5µM*,-36%,11µM*
O=C(Nc1ncc(Cc2ccccc2Cl)s1)C1=NCCN1,i,-19%,-8%,4µM*,-5%,3.2µM*
CC1(C)CC(=O)c2cc(C(=O)Nc3cccc4ccccc34)c(=O)[nH]c2C1,nt,nt,-15%,nt,-33%,nt
Fc1ccc(CNc2ncnc3onc(-c4ccc(F)cc4)c23)cc1,i,-2%,-9%,nt,-21%,nt
CCn1nc(NC(=O)c2ccccn2)c2cc3cccc(C)c3nc21,i,-4%,24%,3.2µM*,-12%,4µM*
COc1cccc(-c2ccnc3c(-c4ccc(F)cc4)c(C)nn23)c1,i,6%,6%,nt,4%,nt
COc1cc2[nH]c(=S)nc(NCc3cccs3)c2cc1OC,i,-3%[11.3 µM],-3%,6.3µM*,12%,13µM*
NC(N)=Nc1ccc(/C=C2\C=Cc3ccccc32)cc1,nt,nt,16µM*,nt,-106%,nt
SMILES,ATXN viability,ATXN2 expr inh,TGFb inhibitor,RORg inh,HepG2 viability,Gal4-VP16 FLuc
CC1CN(C(=S)Nc2ccc(Br)cc2)CC(C)O1 (centres undefined),i,-12%,-2%,?,-30%,?
Cc1nnc2c3ccccc3nc(N3CCN(c4ccccc4)CC3)n12,i,-3%,-18%,nt,-8%,nt
O=C(CN(Cc1ccccc1)C(=O)CCl)c1cccc(Br)c1,25µM*,22µM*,?,nt,-106%,nt
CN(C(=O)CSc1cc(C(=O)c2nccn2C)c2ccccc2n1)c1ccccc1,?,-5%,14µM*,33%,-24%,-3%
CCOC(=O)Cn1cc(/C=C/[N+](=O)[O-])c2ccccc21,nt,nt,16µM*,?,-72%,13µM*
Cc1ccc(-c2nc3ccccn3c2C=O)cc1,i,nt,-11%,7%,7%,-13%
COc1ccccc1/C=C/c1ccnc2ccccc12,nt,nt,-24%,nt,-33%,nt
Cc1nn(-c2ccccc2)c(Cl)c1CN(C(=O)CCl)c1cccc2ccccc12,28µM*,?,?,14µM*,-113%,?
O=C(CSc1nc2cc3ccccc3cc2[nH]1)Nc1cccc(C(F)(F)F)c1,i,-20%,?,nt,-91%,nt
COC(=O)C1=C(C)NC(=O)C1(NC(=O)c1ccc(Cl)cc1)C(F)(F)F (centres undefined),i,-5%,0%,nt,1%,nt
CCCCN(C)C(=O)c1ccc2c(=O)n3nc(Nc4cc(C)ccc4C)sc3nc2c1,nt,nt,?,nt,-29%,nt
C/C(=N\NC(=O)C1CCCN(S(=O)(=O)c2ccccc2)C1)c1ccccn1 (centres undefined),?,8.9µM*,-27%,2.8µM*,-32%,5µM*
CCCCc1ccc(NC(=S)NCc2cccs2)cc1,nt,nt,-19%,2.2µM*,-114%,?
CNC1=C(N(C(C)=O)c2ccc(Br)cc2)C(=O)c2ccccc2C1=O,nt,?,3.5µM*,5.6µM*,2.8µM*,13µM*
COc1ccc(Cn2c(=S)[nH]c3ccsc3c2=O)cc1,i,0%,2%,1.4µM*,1%,2.2µM*
Cc1ncc2c(c1CNS(=O)(=O)N(C)C)CCN(C(=O)c1ccc(F)cc1Cl)C2,i,nt,nt,nt,nt,nt
O=C(N/N=C/c1sc(N2CCCCC2)nc1-c1cccs1)C1CC1,i,18%,-10%,7.1µM*,-2%,?
O=[N+]([O-])c1cccc(C=Nc2cccc3ccccc23)c1O,i,4%,-2%,1.6µM*,-7%,-16%
CCN(CC)c1ccc(/C=C/c2cc(Cl)nc3ccccc23)cc1,nt,nt,-5%,nt,-28%,nt
Cc1ccccc1N=Cc1cccc(O)c1O,?,-13%,16µM*,-30%,-56%,-6%
N#CC(c1ccccc1)c1ccc2c(C(F)(F)F)cc(C(F)(F)F)nc2n1 (centres undefined),?,?,?,11µM*,-36%,?
